Experimental data from PubChem BioAssay AID504843 (Broad Institute, 2011).
Among all 1,200 compounds or so, about 360 (30%) were called active. The rule behind the calls is not given here. Only a sample is shown. Entries with a potency or affinity are not part of this list.

Experiment: bacterial growth inhibition, dose response, counter-screen, BacTiter-Glo luminescence, cherry-picked samples (AID 504843);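 note: growth measured after 8 h incubation at 30 °C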
Conditions: BacTiter-Glo ATP luminescence; series mostly up to 15 µM

Row | SMILES | outcome
1 | COc1ccc(S(=O)(=O)N2CCC(C(=O)N3CCN(C)CC3)CC2)cc1Cl | inactive
2 | COc1ccc(OC)c(S(=O)(=O)N2CCC(C(=O)NC3CC3)CC2)c1 | inactive
3 | COc1cccc(C(=O)N(CN2CCCC2=O)c2cccc(Cl)c2)c1OC | inactive
4 | COc1ccc(S(=O)(=O)NCCSCc2ccco2)cc1Cl | inactive
5 | NS(=O)(=O)c1cc(C(=O)O)c(NCc2ccco2)cc1Cl | inactive
6 | CS(=O)(=O)c1ccc([C@@H](O)[C@@H](CF)NC(=O)C(Cl)Cl)cc1 | inactive
7 | CCC[C@@H]1C[C@@H](C(=O)N[C@H]([C@@H](C)O)[C@H]2O[C@H](SC)[C@H](O)[C@@H](O)C2O)N(C)C1 (stereo partly drawn) | inactive
8 | O=C(O)CCc1ccc(-c2cccs2)o1 | inactive
9 | c1ccc(CC2=NCCN2)cc1 | inactive
10 | Cc1ccc2[nH]c(=O)c(CNS(=O)(=O)c3ccccc3)c(-c3ccccc3)c2c1 | inactive
11 | Cc1ccccc1Nc1nnc(C)c(=O)[nH]1 | inactive
12 | Cc1cccc(-c2onc3ccc(C4(C)OCCO4)cc23)c1 | inactive
13 | COc1ccc(/C=N/NC(=O)COc2cc(C)cc(C)c2)cc1COC(C)=O | inactive
14 | Cc1ccc(NC(=O)CSc2nccn2C)cc1F | inactive
15 | CCn1c(SCC(=O)NC2CCCCC2)nnc1-c1cccnc1 | inactive
16 | Cc1ccc(N2CC(C(=O)Nc3cc(C(F)(F)F)ccc3N3CCCC3)CC2=O)cc1 (stereo not drawn) | inactive
17 | CCOCCCNC(=O)C(c1ccc(C)cc1)N(Cc1cccs1)C(=O)c1ccccc1O (stereo not drawn) | inactive
18 | COc1ccc(OC)c(C(=O)CSc2nnc(-c3cccs3)o2)c1 | inactive
19 | O=C(Nc1ccc(C(=O)O)cc1)/C(=C\C=C\c1ccccc1)NC(=O)c1ccccc1Br | inactive
20 | Cc1noc(NS(=O)(=O)c2ccc(NC(=O)c3ccoc3C)cc2)c1C | inactive
21 | O=C(O)c1ccn(COc2ccc(Br)cc2)n1 | inactive

Row | SMILES | outcome
22 | Cc1ccc(NC(=O)c2cc(N3C(=O)C4CC=CCC4C3=O)ccc2N2CCOCC2)cc1Cl (stereo not drawn) | inactive
23 | CCOc1ccc(N(CC(=O)NCc2ccc(OC)cc2)S(=O)(=O)c2c(C)[nH]c(=O)[nH]c2=O)cc1 | inactive
24 | CN1CCc2c(sc3nc(SCC(=O)N4CCOCC4)nc(N)c23)C1 | inactive
25 | Cc1cc(C)c(C#N)c(Oc2ccccc2Br)n1 | inactive
26 | Cc1nnc(Nc2ccc(Cl)c(C(F)(F)F)c2)[nH]c1=O | inactive
27 | CC(/C=N/NC(=O)c1n[nH]c2c1CCC2)=C\c1ccccc1 | inactive
28 | CCCN=C1N(CC)C[C@@H]2[C@@H]3C(=O)N(C)C(=O)[C@@H]3[C@](Cc3ccccc3)(C(=O)OC)N12 | inactive
29 | O=C(CCCc1nc2ccccc2s1)NC1CCOC1=O (stereo not drawn) | inactive
30 | Cc1cccc(CS(=O)(=O)c2ncc(Cl)c(C(=O)Nc3nnc(C(C)C)s3)n2)c1 | inactive
31 | Cc1cccc(NC(=O)CN(c2ccc(F)cc2)S(C)(=O)=O)c1 | inactive
32 | O=C(C[C@H]1C[C@H](C(=O)N2CCOCC2)[C@@]2(CCC3CCCC3)c3[nH]c4cc(-c5ccco5)ccc4c3CCN2C1=O)NCCCn1ccnc1 | inactive
33 | CC(=O)Nc1ccc(/C=N/N2CCCCC2)cc1 | inactive
34 | Cc1ccc(/C=C2/C(=N)N3N=C(CC(=O)N4CCCC4)SC3=NC2=O)o1 | inactive
35 | C=CCN1C(=O)c2ccc(C(=O)N3CCC(C(N)=O)CC3)cc2C1=O | inactive
36 | CC(C)N1CCc2c(sc(NC(=O)c3ccc(S(=O)(=O)N4CCc5ccccc54)cc3)c2C(N)=O)C1 | inactive
37 | CC(NC(=O)c1ccc([N+](=O)[O-])o1)C12CC3CC(CC(C3)C1)C2 (stereo not drawn) | inactive
38 | Cc1ccc2nc(C(=O)O)c(C(=O)O)nc2c1 | inactive
39 | NC(=O)Cn1c(-c2nonc2N)nc2ccccc21 | inactive
40 | CC(C)c1nn2c(=O)cc(CSc3ccccc3NC(=O)c3ccccc3F)nc2s1 | inactive
41 | CC(=O)c1ccc(NC(=O)CSc2nnc(C3CC3)n2C2CC2)cc1 | inactive
42 | COc1ccc(-n2c(Cc3cccn3C)nnc2SCC(=O)NCc2ccc(F)cc2)cc1 | inactive

Row | SMILES | outcome
43 | Cc1ccc2cc(CCNC(=O)C(=O)c3c(C)[nH]c4ccccc34)c(=O)[nH]c2c1 | inactive
44 | O=C(/C=C/c1ccccc1)Nc1cc(S(=O)(=O)N2CCOCC2)ccc1N1CCCC1 | inactive
45 | O=C(Nc1ccc(F)cc1)Nc1cc(S(=O)(=O)N2CCOCC2)ccc1N1CCCC1 | inactive
46 | Nc1ccn(CC(=O)N2CCN(c3ccccn3)CC2)c(=O)n1 | inactive
47 | CC(Sc1ccsc1[N+](=O)[O-])C(=O)N1CCN(c2ccccn2)CC1 (stereo not drawn) | inactive
48 | COC(CNc1ncnc2sc(-c3ccccc3)cc12)OC | inactive
49 | Cc1cccc(-c2nnc(-c3cccc(NC(=O)Cc4cccs4)c3)o2)c1 | inactive
50 | O=C(CSc1nnc(-c2cccnc2)o1)Nc1ccc(Cl)cc1 | inactive
51 | CSc1cccc(NC(=O)CN(C)S(=O)(=O)c2cnc[nH]2)c1 | inactive
52 | C[C@H](NC(=O)c1nc[nH]c1C(=O)NCCCCCNC(=O)OC(C)(C)C)c1ccccc1 | inactive
53 | CC1CCN(C(=O)c2[nH]cnc2C(=O)N[C@@H](C)C(=O)OC(C)(C)C)CC1 | inactive
54 | CCCCCCCN(c1ccccc1)[C@@H]1C[C@H]2CCCC(=O)N3CC[C@@H](C1)[C@@H]23 | inactive
55 | CCOC(=O)c1c(C)[nH]c(C(=O)N(C)Cc2cccc(OC)c2OC)c1C | inactive
56 | O=C1CN2C(=Nc3ccc(Br)cc3C2c2ccccc2)CCN1 (stereo not drawn) | inactive
57 | CC[C@H]1OC(=O)[C@H](C)[C@@H](O[C@H]2C[C@@](C)(OC)[C@@H](O)[C@H](C)O2)[C@H](C)[C@@H](O[C@@H]2O[C@H](C)C[C@H](N(C)C)[C@H]2O)[C@](C)(O)C[C@@H](C)CN(C)[C@H](C)[C@@H](O)[C@]1(C)O | inactive
58 | O=[N+]([O-])c1ccc(/C=N/n2c(CO)nc3ccccc32)s1 | inactive
59 | Cc1nn(-c2ccccc2)c2nc3c(cc12)C(=O)CCC3 | inactive
60 | O=C(CN1CCC(n2nnc3cc(F)ccc32)CC1)NCc1ccco1 | inactive
61 | Nc1nc2n(n1)C(c1cccc(Br)c1)CC(c1ccccc1)N2 (stereo not drawn) | inactive
62 | Nc1ccccc1S(=O)(=O)NC1=NCCCCC1 | inactive
63 | CCOc1ccc(-c2c(C(=O)N/N=C/c3c[nH]c4ccccc34)nnn2-c2nonc2N)cc1 | inactive
